Here are results for three compounds from PubChem BioAssay (EPA / NIEHS).

Assay [1] in a line: CCTE_Mundy_HCI_hN2_NOG_NeuriteCount: CCTE's Neurite Outgrowth Assay in human hN2 cells for Neurite Count, Mundy Lab (AID 2284219). The method in brief: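 In this morphology assay, hNP1-derived neurons received test chemical 2 h post-plating and were fixed two days later in warm paraformaldehyde/sucrose containing Hoechst 33342. Neurites, labelled by rabbit anti-βIII-tubulin (1:800) and Alexa Fluor-488 (1:500), were counted automatically.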

The nature of assay [2]: CCTE_Mundy_HCI_hN2_NOG_NeuriteLength: CCTE's Neurite Outgrowth Assay in human hN2 cells for Neurite Length, Mundy Lab (AID 2284220). The gist of the method: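 Plate hNP1-derived neurons, then add chemical 2 h later as a 1/10 dilution. Stain with anti-βIII-tubulin then Alexa Fluor-488 secondary, and image automatically to measure neurite length.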
Assay [3] is described as follows: CCTE_Mundy_HCI_Cortical_Synap_Neur_Matur_NeuriteCount: CCTE's Synaptogenesis and Neurite Maturation Assay in rat cortical cells for Neurite Count, Mundy Lab (AID 2284222; active means hit-call score of the fitted dose curve at least 0.9, where 1 is the maximum; inactive means score below 0.9). The gist of the method: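 Primary rat cortical cells were plated, treated with AraC at DIV 5, then exposed to chemicals from DIV 7 through DIV 12. After fixation and immunostaining for MAP2 and synaptophysin, imaging quantified neurites, with DMSO as the negative control.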

Several values for one entry are separate records, joined by “and”; a condition that tells them apart may be missing. Identical values can stand only once. Results filed as inconclusive are left out. Activity calls are given as the source filed them. How the source made its calls, unless noted: active means hit-call score of the fitted dose curve at least 0.9, where 1 is the maximum; inconclusive means response in the unintended direction; inactive means score below 0.9.

The AC50 is the concentration at which the activity in the assay is half-maximal. For `CC1=C(/C=C/C(C)=C/C=C/C(C)=C/C(=O)O)C(C)(C)CCC1`, the results for the concentration at half-maximal activity (AC50) in assay [1] and in assay [2] were 12.1 µM (active) and 417 nM (active), respectively.

Turning to `CN1CCC[C@H]1c1cccnc1`, the result in assay [2] was inactive. As to `CC#C[C@]1(O)CC[C@H]2[C@@H]3CCC4=CC(=O)CCC4=C3[C@@H](c3ccc(N(C)C)cc3)C[C@@]21C`, the concentration at half-maximal activity (AC50) in assay [3] was 17.9 µM (active) and 23.1 µM (active).
